This is an account of results in PubChem BioAssay (EPA / NIEHS).

Usually AC50 stands for the midpoint of the concentration-response curve, whichever way the signal moves.

“And” between values parts separate entries of the source, which are not always exact repeats. Equal entries are not always repeated. The source made the active and inactive calls. Rule for the calls: active = hit-call score of the fitted dose curve at least 0.9, where 1 is the maximum; inactive = score below 0.9.

Read-out in the first assay: Matrix Metallopeptidase 1 (MMP1), MMP1 (gene 4312)
The assay is described as follows: BSK_MyoF_MMP1: BioMAP Diversity Plus: MyoF Assay for Matrix Metallopeptidase 1 (MMP1) Biomarker Activity (AID 2284268). Particulars: primary human lung fibroblasts. In outline: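 ELISA readout of MMP1 in primary human lung fibroblast cultures, 24 h post-dosing. Gain of signal versus DMSO vehicle control defines activity. Parallel SRB staining (0.1% after 10% TCA fixation, 560 nm) flags overt cytotoxicity.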
For the molecule `COC(F)(C(F)F)C(F)(F)F` (stereo unspecified), the outcome was inactive.

Consider `OC(O)C(F)(F)C(F)(F)F`, for which the outcome was inactive.

Turning to `O=C(O)CCC(F)(F)C(F)(F)C(F)(F)C(F)(F)C(F)(F)C(F)(F)C(F)(F)F`, the result was inactive.

Turning to `O=S(=O)(Cl)C(F)(F)C(F)(F)C(F)(F)C(F)(F)C(F)(F)C(F)(F)C(F)(F)C(F)(F)F`, the result was inactive.

In the case of `O=S(=O)(O)CCC(F)(F)C(F)(F)C(F)(F)C(F)(F)F`, the result was inactive.

As for `NC(=O)C(F)(F)C(F)(F)C(F)(F)C(F)F`, the outcome was inactive.

Consider `C=CC(=O)OCC(F)(F)C(F)(F)C(F)(F)COC(=O)C=C`, for which the outcome was inactive.

On to `O=C(Cl)C(F)(F)C(F)(F)C(F)(F)C(F)(F)C(F)(F)C(F)(F)C(F)(F)F`, for which the result was inactive.

Regarding `NC(=O)C(F)(F)C(F)(F)C(F)(F)C(F)(F)C(F)(F)C(F)(F)C(F)(F)F`, the result was inactive.

On to `OCC(O)CC(F)(F)C(F)(F)C(F)(F)C(F)(F)F` (stereo unspecified), for which the outcome was inactive.

Consider `FC(F)(F)C(F)(F)C(F)(F)C(F)(F)C(F)(F)C(F)(F)CC[Si](Cl)(Cl)Cl`, for which the outcome was inactive.

Turning to `OCC(F)(F)C(F)(F)C(F)(F)C(F)(F)C(F)(F)C(F)(F)CO`, the outcome was inactive.

In the case of `OCC(O)CC(F)(F)C(F)(F)C(F)(F)C(F)(F)C(F)(F)C(F)(F)C(F)(F)C(F)(F)F` (stereo unspecified), the outcome was inactive.

As to `NC(=O)C(F)(F)C(F)(F)C(F)(F)F`, the outcome was inactive.

As to `C=CC(=O)OCC(F)(F)C(F)(F)C(F)(F)C(F)(F)C(F)(F)C(F)(F)C(F)(F)C(F)F`, the AC50 is 39.7 µM (active) and 30 µM (active).

For the molecule `O=C(F)C1(F)C(F)(F)C(F)(F)C(F)(F)C(F)(F)C1(F)F`, the result was inactive.

In the case of `O=S(=O)(OCC(F)(F)F)C(F)(F)C(F)(F)C(F)(F)C(F)(F)F`, the outcome was inactive.

Take `OCC(F)(F)C(F)(F)C(F)(F)CO`: the result was inactive.

On to `CNS(=O)(=O)C(F)(F)C(F)(F)C(F)(F)C(F)(F)C(F)(F)C(F)(F)C(F)(F)C(F)(F)F`, for which the outcome was inactive.

Regarding `O=C(O)C(F)(F)C(F)(F)C(F)(F)OC(F)(C(F)(F)F)C(F)(F)F`, the result was inactive.

`C[Si](Cl)(Cl)CCC(F)(F)C(F)(F)C(F)(F)C(F)(F)C(F)(F)C(F)(F)F`: the outcome was inactive.

In the case of `C=CC(=O)OCCC(F)(F)C(F)(F)C(F)(F)C(F)(F)F`, the result was inactive.

For `NC(O)(C(F)(F)F)C(F)(F)F`, the outcome was inactive.

With `FC(F)(F)C(F)(F)C(F)(F)C(F)(F)C(F)(F)C(F)(F)C(F)(F)CCI`, the result was inactive.

On to `O=S(=O)(O)CCC(F)(F)C(F)(F)C(F)(F)C(F)(F)C(F)(F)C(F)(F)C(F)(F)C(F)(F)F`, for which the result was inactive.

In the case of `O=C(O)C(F)(F)C(F)(F)C(F)(F)OC(F)(F)F`, the result was inactive.

In the case of `FC(F)(F)C(F)(F)C(F)(F)CC1CO1` (stereo unspecified), the outcome was inactive.

Consider `O=C(Cl)C(F)(F)C(F)(F)C(F)(F)C(F)(F)C(F)(F)C(F)(F)F`, for which the result was inactive.

In the case of `C=C(C)C(=O)OCC(F)(F)C(F)(F)C(F)(F)C(F)F`, the outcome was inactive.

In the case of `CN(C(=O)C(F)(F)C(F)(F)C(F)(F)F)[Si](C)(C)C`, the result was inactive.

Regarding `NCC(F)(F)C(F)(F)C(F)(F)C(F)(F)C(F)(F)C(F)(F)C(F)(F)C(F)(F)F`, the result was inactive.

Consider `CO[Si](C)(CCC(F)(F)C(F)(F)C(F)(F)C(F)(F)C(F)(F)C(F)(F)F)OC`, for which the result was inactive.

Regarding `NC(=O)C(F)(F)C(F)(F)C(F)(F)C(F)(F)C(N)=O`, the outcome was inactive.

Read-out in a further assay: TIMP metallopeptidase inhibitor 1 (TIMP1), TIMP1 (gene 7076)
The assay is described as follows: BSK_MyoF_TIMP1: BioMAP Diversity Plus: MyoF Assay for TIMP metallopeptidase inhibitor 1 (TIMP1) Biomarker Activity (AID 2284269). Particulars: primary human lung fibroblasts. In outline:
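ELISA quantified TIMP-1 levels after 24 h dosing of primary human lung fibroblasts, with DMSO as baseline. Parallel SRB total protein staining (0.1% SRB after TCA fixation, 560 nm) flagged overt cytotoxicity.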
`COC(F)(C(F)F)C(F)(F)F` (stereo unspecified): the outcome was inactive.

`OC(O)C(F)(F)C(F)(F)F`: the result was inactive.

For `O=C(O)CCC(F)(F)C(F)(F)C(F)(F)C(F)(F)C(F)(F)C(F)(F)C(F)(F)F`, the outcome was inactive.

With `O=S(=O)(Cl)C(F)(F)C(F)(F)C(F)(F)C(F)(F)C(F)(F)C(F)(F)C(F)(F)C(F)(F)F`, the outcome was inactive.

As to `O=S(=O)(O)CCC(F)(F)C(F)(F)C(F)(F)C(F)(F)F`, the result was inactive.

On to `NC(=O)C(F)(F)C(F)(F)C(F)(F)C(F)F`, for which the outcome was inactive.

Regarding `C=CC(=O)OCC(F)(F)C(F)(F)C(F)(F)COC(=O)C=C`, the AC50 was 16.9 µM (active) and 13.9 µM (active).

Turning to `O=C(Cl)C(F)(F)C(F)(F)C(F)(F)C(F)(F)C(F)(F)C(F)(F)C(F)(F)F`, the outcome was inactive.

Turning to `NC(=O)C(F)(F)C(F)(F)C(F)(F)C(F)(F)C(F)(F)C(F)(F)C(F)(F)F`, the outcome was inactive.

In the case of `OCC(O)CC(F)(F)C(F)(F)C(F)(F)C(F)(F)F` (stereo unspecified), the outcome was inactive.

As for `FC(F)(F)C(F)(F)C(F)(F)C(F)(F)C(F)(F)C(F)(F)CC[Si](Cl)(Cl)Cl`, the result was inactive.

On to `OCC(F)(F)C(F)(F)C(F)(F)C(F)(F)C(F)(F)C(F)(F)CO`, for which the result was inactive.

As for `OCC(O)CC(F)(F)C(F)(F)C(F)(F)C(F)(F)C(F)(F)C(F)(F)C(F)(F)C(F)(F)F` (stereo unspecified), the outcome was inactive.

For `NC(=O)C(F)(F)C(F)(F)C(F)(F)F`, the result was inactive.

Take `C=CC(=O)OCC(F)(F)C(F)(F)C(F)(F)C(F)(F)C(F)(F)C(F)(F)C(F)(F)C(F)F`: the result was inactive.

In the case of `O=C(F)C1(F)C(F)(F)C(F)(F)C(F)(F)C(F)(F)C1(F)F`, the outcome was inactive.

`O=S(=O)(OCC(F)(F)F)C(F)(F)C(F)(F)C(F)(F)C(F)(F)F`: the outcome was inactive.

Regarding `OCC(F)(F)C(F)(F)C(F)(F)CO`, the result was inactive.

As to `CNS(=O)(=O)C(F)(F)C(F)(F)C(F)(F)C(F)(F)C(F)(F)C(F)(F)C(F)(F)C(F)(F)F`, the result was inactive.

Regarding `O=C(O)C(F)(F)C(F)(F)C(F)(F)OC(F)(C(F)(F)F)C(F)(F)F`, the outcome was inactive.

As to `C[Si](Cl)(Cl)CCC(F)(F)C(F)(F)C(F)(F)C(F)(F)C(F)(F)C(F)(F)F`, the outcome was inactive.

As to `C=CC(=O)OCCC(F)(F)C(F)(F)C(F)(F)C(F)(F)F`, the outcome was inactive.

For the molecule `NC(O)(C(F)(F)F)C(F)(F)F`, the outcome was inactive.

With `FC(F)(F)C(F)(F)C(F)(F)C(F)(F)C(F)(F)C(F)(F)C(F)(F)CCI`, the result was inactive.

On to `O=S(=O)(O)CCC(F)(F)C(F)(F)C(F)(F)C(F)(F)C(F)(F)C(F)(F)C(F)(F)C(F)(F)F`, for which the result was inactive.

For `O=C(O)C(F)(F)C(F)(F)C(F)(F)OC(F)(F)F`, the outcome was inactive.

For `FC(F)(F)C(F)(F)C(F)(F)CC1CO1` (stereo unspecified), the outcome was inactive.

Turning to `O=C(Cl)C(F)(F)C(F)(F)C(F)(F)C(F)(F)C(F)(F)C(F)(F)F`, the result was inactive.

In the case of `C=C(C)C(=O)OCC(F)(F)C(F)(F)C(F)(F)C(F)F`, the outcome was inactive.

Regarding `CN(C(=O)C(F)(F)C(F)(F)C(F)(F)F)[Si](C)(C)C`, the outcome was inactive.

In the case of `NCC(F)(F)C(F)(F)C(F)(F)C(F)(F)C(F)(F)C(F)(F)C(F)(F)C(F)(F)F`, the outcome was inactive.

For `CO[Si](C)(CCC(F)(F)C(F)(F)C(F)(F)C(F)(F)C(F)(F)C(F)(F)F)OC`, the outcome was inactive.

Consider `NC(=O)C(F)(F)C(F)(F)C(F)(F)C(F)(F)C(N)=O`, for which the result was inactive.
